# Laboratory results as given in article PMC5540273 (PLoS ONE, 2017).
# System: INSRR
# Details: concentration: 1 μM, replicates: in singlicate; n = 1
# 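Further: KINOMEscan kinase panel screen.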
row,SMILES,%Inh
1,Cl.Cl.c1ccc(-c2cc3ccncc3cc2OC2CCNCC2)cc1 [GSK1122999],0%
2,CCc1nc(-c2cccc(N(C)S(=O)(=O)c3ccccc3)c2)c(-c2ccnc(Nc3ccc(N4CCN(C(C)=O)CC4)nc3)n2)s1 [GSK1645895],0%
3,Clc1ccc(-c2cc(-c3c[nH]nc3-c3ccccn3)ccn2)cc1 [GW681251],0%
4,Clc1cccc(-c2nc(Nc3ccncc3)c3ccccc3n2)c1 [GW873004],4%
5,Cc1ccc(C)c(NC(=O)NCCNc2ccnc(Nc3ccc(F)cc3)n2)c1 [GSK1379878],0%
6,O=C(Nc1ccccc1)Nc1ccc(Oc2ccc3nccn3n2)cc1,1%
7,FC(F)(F)c1cc(Nc2nccc(-c3c(-c4ccc(Cl)cc4)nn4ncccc34)n2)ccc1Cl [GW829351],0%
8,COc1ccc(NC(=O)c2ccc(-c3cc(-c4nnc(C)o4)ccc3C)cc2)cc1 [GW595885],0%
9,NC(=O)c1sc(-n2cnc3ccccc32)cc1OCc1ccccc1F [GSK1024306],0%
10,CC(=O)Nc1n[nH]c2ncc(-c3ccccc3)cc12 [SB-548492],12%
11,CCC(CC)(CC)n1cnc2c(N)ncnc21 [SKF-97620],4%
12,COc1cc2ncnc(Nc3ccc(OCc4ccccc4Br)c(Cl)c3)c2cc1OC.Cl [GI261590],0%
13,CN1c2ccc(-c3ccc(C(=O)NCCO)cc3)cc2-c2[nH]ncc2S1(=O)=O,0%
14,Cl.c1ccc(Cn2ccc3cc(Nc4ncnc5ccccc45)ccc32)cc1 [GW275568],0%
15,O=c1cc(N2CCOCC2)nc2n(Cc3cccc(Cl)c3)ccn12 [GSK2296823],0%
16,CSc1ccc(NC2=C(c3ccccc3Cl)C(=O)NC2=O)cc1 [SB-342411],0%
17,Fc1ccc(Nc2nccc(-c3c(-c4ccc(Cl)cc4)nn4ncccc34)n2)cc1F [GW829058],20%
18,O=C(Nc1ccccc1F)NC1CCN(c2ccnc(Nc3ccc(F)cc3)n2)C1 (stereo not drawn) [GSK1379722],0%

row,SMILES,%Inh
1,N#Cc1ccc(Oc2ccc(Nc3ncnc4cc[nH]c34)cc2Cl)cc1,0%
2,Oc1ccc2ncnc(Nc3ccc(OCc4ccccc4)cc3)c2c1 [GI262866],18%
3,O=C(Nc1n[nH]c2nc(-c3ccco3)c(Br)cc12)c1ccc(CN2CCCC2)cc1.O=C(O)[C@H](O)[C@@H](O)C(=O)O [SB-742352],0%
4,CNc1nccc(-c2c(-c3ccc(F)cc3)ncn2CCCN2CCOCC2)n1 [SB-222516],0%
5,O=C(c1ccc(-c2cc(-c3c[nH]nc3-c3ccccn3)ccn2)cc1)N1CCCC1 [GW792479],0%
6,CSc1nn2c(=O)cc(N3CCOCC3)nc2n1Cc1cccc(Cl)c1Cl [GSK2347225],0%
7,Nc1nc(-c2ccc3c(N)n[nH]c3c2)cc(N2CCCCC2)n1 [GSK2228768],0%
8,Cc1cccc(-c2nc(Nc3ccc4[nH]nnc4c3)c3ccccc3n2)n1 [GW867587],0%
9,COc1ccc(NC(=O)Nc2ccc(C)c(-c3ccc(C(=O)Nc4ccncc4)cc3)c2)cc1 [GSK1398475],0%
10,CC(C)(C)c1ccc(-n2cnc3c(N)ncnc32)cc1 [SKF-97263],6%
11,CCCc1ccc(S(=O)(=O)NC2CCN(c3ccnc(Nc4ccc(OC)cc4)n3)C2)cc1 (stereo not drawn) [GSK1379737],0%
12,Clc1cc(Nc2ncnc3cc[nH]c23)ccc1OCc1ccccn1,0%
13,CC(C)(C)OC(=O)NC1CCCN(c2cc(-c3ccc4c(N)n[nH]c4c3)nc(N)n2)C1 (stereo not drawn) [GSK2286096],0%
14,C[C@@H]1CCN(C(=O)CO)C[C@@H]1N(C)c1ncnc2[nH]ccc12,9%
15,COC(=O)c1cccc(NC(=O)NCCNc2ccnc(Nc3ccc(F)cc3)n2)c1 [GSK1379883],0%
16,Nc1nc(-c2ccc3c(N)n[nH]c3c2)cc(N2CCC[C@@H](C(=O)Nc3ccccc3)C2)n1.O=C(O)C(F)(F)F.O=C(O)C(F)(F)F [GSK2288359],0%
17,OCCOCCn1ccc2ncnc(Nc3ccc(Oc4cccc(Cl)c4)c(Cl)c3)c21,0%
18,c1ccc(-c2ccc3c(-c4ccnc(Nc5ccc6c(c5)OCCO6)n4)cnn3n2)cc1 [GW818941],11%

# System: INSR
# Details: concentration: 1 μM, replicates: in singlicate; n = 1
row,SMILES,%Inh
1,Cl.Cl.c1ccc(-c2cc3ccncc3cc2OC2CCNCC2)cc1 [GSK1122999],0%
2,CCc1nc(-c2cccc(N(C)S(=O)(=O)c3ccccc3)c2)c(-c2ccnc(Nc3ccc(N4CCN(C(C)=O)CC4)nc3)n2)s1 [GSK1645895],20%
3,Clc1ccc(-c2cc(-c3c[nH]nc3-c3ccccn3)ccn2)cc1 [GW681251],0%
4,Clc1cccc(-c2nc(Nc3ccncc3)c3ccccc3n2)c1 [GW873004],0%
5,Cc1ccc(C)c(NC(=O)NCCNc2ccnc(Nc3ccc(F)cc3)n2)c1 [GSK1379878],0%
6,O=C(Nc1ccccc1)Nc1ccc(Oc2ccc3nccn3n2)cc1,0%
7,FC(F)(F)c1cc(Nc2nccc(-c3c(-c4ccc(Cl)cc4)nn4ncccc34)n2)ccc1Cl [GW829351],0%
8,COc1ccc(NC(=O)c2ccc(-c3cc(-c4nnc(C)o4)ccc3C)cc2)cc1 [GW595885],0%
9,NC(=O)c1sc(-n2cnc3ccccc32)cc1OCc1ccccc1F [GSK1024306],0%
10,CC(=O)Nc1n[nH]c2ncc(-c3ccccc3)cc12 [SB-548492],0%
11,CCC(CC)(CC)n1cnc2c(N)ncnc21 [SKF-97620],0%
12,COc1cc2ncnc(Nc3ccc(OCc4ccccc4Br)c(Cl)c3)c2cc1OC.Cl [GI261590],0%
13,CN1c2ccc(-c3ccc(C(=O)NCCO)cc3)cc2-c2[nH]ncc2S1(=O)=O,0%
14,Cl.c1ccc(Cn2ccc3cc(Nc4ncnc5ccccc45)ccc32)cc1 [GW275568],12%
15,O=c1cc(N2CCOCC2)nc2n(Cc3cccc(Cl)c3)ccn12 [GSK2296823],0%
16,CSc1ccc(NC2=C(c3ccccc3Cl)C(=O)NC2=O)cc1 [SB-342411],0%
17,Fc1ccc(Nc2nccc(-c3c(-c4ccc(Cl)cc4)nn4ncccc34)n2)cc1F [GW829058],19%
18,O=C(Nc1ccccc1F)NC1CCN(c2ccnc(Nc3ccc(F)cc3)n2)C1 (stereo not drawn) [GSK1379722],0%

row,SMILES,%Inh
1,N#Cc1ccc(Oc2ccc(Nc3ncnc4cc[nH]c34)cc2Cl)cc1,0%
2,Oc1ccc2ncnc(Nc3ccc(OCc4ccccc4)cc3)c2c1 [GI262866],0%
3,O=C(Nc1n[nH]c2nc(-c3ccco3)c(Br)cc12)c1ccc(CN2CCCC2)cc1.O=C(O)[C@H](O)[C@@H](O)C(=O)O [SB-742352],0%
4,CNc1nccc(-c2c(-c3ccc(F)cc3)ncn2CCCN2CCOCC2)n1 [SB-222516],0%
5,O=C(c1ccc(-c2cc(-c3c[nH]nc3-c3ccccn3)ccn2)cc1)N1CCCC1 [GW792479],6%
6,CSc1nn2c(=O)cc(N3CCOCC3)nc2n1Cc1cccc(Cl)c1Cl [GSK2347225],17%
7,Nc1nc(-c2ccc3c(N)n[nH]c3c2)cc(N2CCCCC2)n1 [GSK2228768],1%
8,Cc1cccc(-c2nc(Nc3ccc4[nH]nnc4c3)c3ccccc3n2)n1 [GW867587],0%
9,COc1ccc(NC(=O)Nc2ccc(C)c(-c3ccc(C(=O)Nc4ccncc4)cc3)c2)cc1 [GSK1398475],30%
10,CC(C)(C)c1ccc(-n2cnc3c(N)ncnc32)cc1 [SKF-97263],21%
11,CCCc1ccc(S(=O)(=O)NC2CCN(c3ccnc(Nc4ccc(OC)cc4)n3)C2)cc1 (stereo not drawn) [GSK1379737],0%
12,Clc1cc(Nc2ncnc3cc[nH]c23)ccc1OCc1ccccn1,3%
13,CC(C)(C)OC(=O)NC1CCCN(c2cc(-c3ccc4c(N)n[nH]c4c3)nc(N)n2)C1 (stereo not drawn) [GSK2286096],0%
14,C[C@@H]1CCN(C(=O)CO)C[C@@H]1N(C)c1ncnc2[nH]ccc12,0%
15,COC(=O)c1cccc(NC(=O)NCCNc2ccnc(Nc3ccc(F)cc3)n2)c1 [GSK1379883],0%
16,Nc1nc(-c2ccc3c(N)n[nH]c3c2)cc(N2CCC[C@@H](C(=O)Nc3ccccc3)C2)n1.O=C(O)C(F)(F)F.O=C(O)C(F)(F)F [GSK2288359],9%
17,OCCOCCn1ccc2ncnc(Nc3ccc(Oc4cccc(Cl)c4)c(Cl)c3)c21,0%
18,c1ccc(-c2ccc3c(-c4ccnc(Nc5ccc6c(c5)OCCO6)n4)cnn3n2)cc1 [GW818941],3%
